Screens as filed in PubChem BioAssay.
The list is not random: actives were taken first. Their share in the collection is about 12%.
G9a inh: blocks human histone lysine methyltransferase G9a; Q96KQ7; 8.8% of 350,000 active; Potency, µM (titrated, usually from 102 µM), for inactives: at the top dose activity, negative = inhibition, most hits filed as inhibitors; G9a H3K9 monomethylation, AlphaScreen, 2 h; further: on the % scale 0 is the no-effect control and ±100 the full control effect; nearly all actives have a fitted effect of over 75% in size
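AlphaScreen detection with an anti-monomethyl H3K9 antibody quantified product after a 2 h room-temperature reaction containing 500 nM biotinylated H3K9 peptide, 20 µM SAM and 20 nM enzyme, which had been preincubated 15 min with compound.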
HP1b chromo inh: HP1-beta chromodomain-methylated histone interaction inhibition | 0.56% of 390,000 active | Potency, µM (highest dose often 114 µM), for the others: at the highest dose activity change, negative = inhibition, actives largely listed as inhibitors | AlphaScreen HP1-beta / biotin-H3K9me3 peptide binding | P83916; further: nearly all actives have a fitted effect of over 70% in size
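AlphaScreen: HP1-beta (50 nM) preformed 30 min with biotin-H3(1-18)K9me3 peptide (50 nM) in PBS pH 7.4, 0.01% Tween-20. Compound added for 30 min at RT, then streptavidin donor/nickel chelate acceptor beads (10 ug/mL) for 30 min.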
L3MBTL1 inh: blocks human L3MBTL1. Q9Y468. AlphaScreen L3MBTL1–H3K9me1 peptide binding. Potency, µM (top dose mostly 57.1 µM), without a hit: top-dose activity, negative = inhibition, hits mostly inhibitors. 0.66% of 230,000 active; further: on the % scale 0 is the no-effect control and ±100 the full control effect; nearly all actives have a fitted effect of over 60% in size
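L3MBTL1 50 nM + b-AHA-H3(1-15)K9me1 75 nM, 30 min RT; compound added, 30 min RT; streptavidin donor/Ni-chelate acceptor beads 10 ug/mL each final, 30 min RT dark; AlphaScreen read.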
Sfp inh: Sfp phosphopantetheinyl transferase inhibition | Q9F4F7 | Biochemical Sfp PPTase activity, qHTS | Potency, µM, without a hit: largest response in the series, negative = inhibition, hits mostly inhibitors | 3.5% of 310,000 active | AID 1490;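 further: the enzyme is Sfp with the accession as filed and its product quenches rhodamine fluorescence; 0% = enzyme reaction without inhibitor and -100% = no enzyme wells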
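Sfp 15 nM + cpd, 15 min RT; start w/ rhodamine-CoA 5 uM, BHQ-2-YbbR 12.5 uM (final); 50 mM Hepes pH 7.6, 10 mM MgCl2, 0.01% NP-40, 0.01% BSA; read 525/598 nm at 0 and 30 min.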
BAZ2B inh: blocks human BAZ2B; AlphaScreen BAZ2B-H3K14Ac peptide displacement; Potency, µM (titrated, usually from 114 µM), for the others: at the highest dose activity change, negative = inhibition, usual class: inhibitors; 4.4% of 360,000 active; further: on the % scale 0 is the no-effect control and ±100 the full control effect; nearly all actives have a fitted effect of over 60% in size
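BAZ2B (50 nM) with biotin-H3(5-23)K14Ac peptide (50 nM) in PBS pH 7.4, 0.01% Tween-20, preformed 30 min, then compound 30 min at room temperature; top concentration 110uM. AlphaScreen streptavidin donor/nickel chelate acceptor beads (10 ug/mL final), 20 min dark, signal read.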
JMJD2A Tudor: JMJD2A Tudor domain (human) inhibition. O75164. AlphaScreen JMJD2A-Tudor / H3K4me3 peptide binding. Potency, µM (series often up to 114 µM), inactives show at the highest dose activity change, negative = inhibition, usual class: inhibitors. 4.4% of 390,000 active. AID 504339; further: on the % scale 0 is the no-effect control and ±100 the full control effect; nearly all actives have a fitted effect of over 50% in size
An asterisk follows results filed as active; [ ] = remark or other dose. The call rests on the fitted dose curve; in most records, active means well fitted curve in the direction sought with a large enough effect; inconclusive means small, poorly fitted or top-dose-only effect, or another doubt; inactive means no such curve, though single readings can be large; an effect the other way counts as inactive or inconclusive. Potency means the concentration at half of the fitted maximal effect.

Nc1nc(C(=O)N2CCOCC2)nn1S(=O)(=O)c1ccccc1 was read as G9a inh 18µM*, HP1b chromo inh 20%, L3MBTL1 inh -3%, Sfp inh 1%, BAZ2B inh 50µM* and JMJD2A Tudor 20µM*.
O=C(O)c1c[nH]c(=S)n1-c1ccc(F)cc1 was read as G9a inh 28µM*, HP1b chromo inh 50%, L3MBTL1 inh 13%, Sfp inh 11µM*, BAZ2B inh inconclusive and JMJD2A Tudor inconclusive.
CO[C@H](C(=O)[C@@H](O)[C@@H](C)O)C1Cc2cc3cc(O[C@H]4C[C@@H](O[C@H]5C[C@@H](O)[C@H](O)[C@@H](C)O5)[C@@H](O)[C@@H](C)O4)c(C)c(O)c3c(O)c2C(=O)[C@H]1O[C@H]1C[C@@H](O[C@H]2C[C@@H](O[C@H]3C[C@](C)(O)[C@H](O)[C@@H](C)O3)[C@H](O)[C@@H](C)O2)[C@H](O)[C@@H](C)O1 (stereo partly specified) was read as G9a inh -11%[12.7 µM] and Sfp inh 6%.
Screening CCOC(=O)c1nnsc1Nc1ccc(C)c(C)c1 returned G9a inh 7.1µM*, HP1b chromo inh 71%, Sfp inh -26%, BAZ2B inh 1% and JMJD2A Tudor 20%.
Screening Nc1nc(NC(=O)Cc2ccccc2)nn1-c1ccccc1 returned G9a inh 0%[12.7 µM], HP1b chromo inh 60%, L3MBTL1 inh -18%, Sfp inh 12%, BAZ2B inh 32µM* and JMJD2A Tudor inconclusive.
Screening O=C(CCC(=O)NNC(=O)COc1ccc(Br)cc1)NCc1ccccc1 returned G9a inh -6%, HP1b chromo inh 57%, L3MBTL1 inh -1%, Sfp inh 15%, BAZ2B inh -13% and JMJD2A Tudor -3%[11.4 µM].
O=C(NCCS(=O)(=O)N1CCC2(CC1)OCCO2)c1ccc(F)cc1 was read as G9a inh 0%[0.501 µM], HP1b chromo inh 47%, L3MBTL1 inh -3%, BAZ2B inh 0% and JMJD2A Tudor 4%.
`O=C(/C=C1\SC(=O)NC1=O)Nc1ccc(C(=O)O)cc1` gave HP1b chromo inh 41%, Sfp inh -13%, BAZ2B inh -7% and JMJD2A Tudor -15%[11.4 µM].
`O=C(Cn1nnc(-c2ccccc2)n1)N/N=C/c1cc([N+](=O)[O-])ccc1O` gave G9a inh -22%, HP1b chromo inh 22%, L3MBTL1 inh inconclusive, Sfp inh -1%, BAZ2B inh inconclusive and JMJD2A Tudor inconclusive.
Screening CC1=NN(c2cccc(C(=O)O)c2)C(=O)/C1=C\C=C/c1ccccc1 returned G9a inh 40µM*, HP1b chromo inh inconclusive, Sfp inh 50µM*, BAZ2B inh inconclusive and JMJD2A Tudor inconclusive.
CN(C)CCCn1c(SCC(=O)Nc2nc(-c3cccc(Br)c3)cs2)nc2ccccc2c1=O was read as G9a inh inconclusive, HP1b chromo inh inconclusive, Sfp inh 45µM*, BAZ2B inh inconclusive and JMJD2A Tudor 40µM*.
Screening Cc1ccc(C(C[N+](=O)[O-])n2nc(C)cc2C)cc1 (stereo unspecified) returned G9a inh inconclusive, HP1b chromo inh 15%, Sfp inh -26%, BAZ2B inh -13% and JMJD2A Tudor -24%.
For O=C(Nc1cccc(C(=O)O)c1)/C(=C\C=C\c1ccccc1)NC(=O)c1ccccc1 the results were G9a inh inconclusive, HP1b chromo inh 34%, L3MBTL1 inh 6%, Sfp inh 16%, BAZ2B inh -18% and JMJD2A Tudor -1%.
For COCCCNCCCCOc1cccc(Br)c1 the results were G9a inh 28µM*, HP1b chromo inh -13%, L3MBTL1 inh 10%, Sfp inh 6%, BAZ2B inh inconclusive and JMJD2A Tudor 2.5µM*.
Cc1ccc(NC(=O)NNC(=O)c2ccccc2)cc1 was read as G9a inh 13%, HP1b chromo inh 30%, L3MBTL1 inh -3%, Sfp inh 21%, BAZ2B inh -31% and JMJD2A Tudor -5%.
COC(=O)c1ccc(C2/C(=C(\O)c3ccc4c(c3)OCCO4)C(=O)C(=O)N2c2nnc(C)s2)cc1 (stereo unspecified) was read as G9a inh 45µM*, HP1b chromo inh 66%, Sfp inh -1%, BAZ2B inh -38% and JMJD2A Tudor -29%.
`COc1cc2c(cc1OC)/C(=C/C(=O)c1ccc(C)cc1)NCC2` gave G9a inh 50µM*, HP1b chromo inh -12%, Sfp inh -14%, BAZ2B inh inconclusive and JMJD2A Tudor inconclusive.
Screening Cc1cc(NC(=O)c2ccc(F)c(S(=O)(=O)N3CCCCC3)c2)no1 returned HP1b chromo inh 15%, Sfp inh 10%, BAZ2B inh -6% and JMJD2A Tudor -12%.
For Oc1ccc(Nc2nc(-c3ccc4ccccc4c3)cs2)cc1 the results were G9a inh inconclusive, Sfp inh -9% and BAZ2B inh inconclusive.
`CCOC(=O)c1cnc(SC2CC(=O)N(c3ccc(OC)c(OC)c3)C2=O)nc1N` (stereo unspecified) gave G9a inh 20µM*, HP1b chromo inh 19%, L3MBTL1 inh -6%, Sfp inh 6%, BAZ2B inh 13% and JMJD2A Tudor -7%.
For O=S1(=O)N[C@@H](Cc2ccccc2)COc2cc(Br)ccc21 the results were HP1b chromo inh 48%, L3MBTL1 inh 10% and JMJD2A Tudor 6%.
`CC(C)C1Oc2ccccc2N(CC(=O)N(Cc2ccncc2)Cc2ccco2)C1=O` (stereo unspecified) gave G9a inh inconclusive, HP1b chromo inh 4%, L3MBTL1 inh -11%, Sfp inh 45µM*, BAZ2B inh -25% and JMJD2A Tudor -28%.
Screening O=C(CN1CCN(c2ccccc2)CC1)Nc1ccc2c(c1)OCCO2 returned G9a inh -8%, HP1b chromo inh 2%, L3MBTL1 inh 1%, Sfp inh 16%, BAZ2B inh -18% and JMJD2A Tudor -24%.
For CCc1nnc2n1N=C(c1ccc(Br)cc1)CS2 the results were G9a inh -8%, HP1b chromo inh 22%, Sfp inh 0%, BAZ2B inh -9% and JMJD2A Tudor -8%.
CCn1cc(C(=O)N[C@H](C(=O)NCCCN2CCOCC2)C(C)C)c(=O)c2cc3c(cc21)OCO3 was read as HP1b chromo inh 21%, Sfp inh 2%, BAZ2B inh -14% and JMJD2A Tudor 1%.
Screening Cc1cccc(OCC(=O)N(Cc2ccc(N(C)C)cc2)Cc2ccco2)c1C returned G9a inh 14µM*, HP1b chromo inh inconclusive, BAZ2B inh 10µM* and JMJD2A Tudor 22µM*.
ClC(Cl)Cl was read as G9a inh 36%[59 µM] and Sfp inh 12%.
Screening CC1=C(C#N)C(c2ccccc2)C2=C(N1)c1ccccc1C2=O (stereo unspecified) returned G9a inh 45µM*, HP1b chromo inh inconclusive, L3MBTL1 inh -9%, Sfp inh 9%, BAZ2B inh 32µM* and JMJD2A Tudor 22µM*.
